Results published in PubChem BioAssay (NCI).
About 83,000 compounds went through this panel and 20% of them were active in at least one assay; those are over-represented in the sample as a whole.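 Values shown are percent growth following 48 h exposure of cells in 96-well plates to a single concentration of compound; below 10 was considered active.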 Active and inactive are the calls of the source.

Key:
Test in all cases: NCI-60 one-dose screen, 48 h (100 = growth as untreated, 0 = no growth, -100 = all killed)
Conditions in all cases: 10 µM unless noted
T-47D breast = tested on: T-47D breast
BT-549 breast = tested on: BT-549 breast
MDA-MB-435 melanoma = tested on: MDA-MB-435 melanoma
SW-620 colon = tested on: SW-620 colon
MCF7 breast = tested on: MCF7 breast
HCT-116 colon = tested on: HCT-116 colon
HCC-2998 colon = tested on: HCC-2998 colon
KM12 colon = tested on: KM12 colon

Measured: growth

CC(=O)Oc1ccc(CCN2C(=O)CSC2=S)cc1
inactive: T-47D breast 41.2% | BT-549 breast 95.9% | MDA-MB-435 melanoma 69.2% | SW-620 colon 47.1% | MCF7 breast 33.3% | HCT-116 colon 75.6% | HCC-2998 colon 108% | KM12 colon 22.3%

O=C(NCCCNc1cc(-c2cn(-c3ccccc3)nc2-c2cccc(O)c2)ccn1)Nc1ccc(F)cc1
active: MDA-MB-435 melanoma -39.5% | HCC-2998 colon -60.3% | KM12 colon 2.62%
inactive: T-47D breast 11.3% | BT-549 breast 22% | SW-620 colon 13.5% | MCF7 breast 10.8% | HCT-116 colon 10.4%

COc1ccc([C@H]2[C@H](O)C(=O)N2c2cc(OC)c(OC)c(OC)c2)cc1
active: BT-549 breast -2.44% | MDA-MB-435 melanoma -12.9% | HCT-116 colon 0.54%
inactive: T-47D breast 70.2% | SW-620 colon 20.3% | MCF7 breast 12.4% | HCC-2998 colon 16.3% | KM12 colon 18.8%

O=C1c2cc(Br)ccc2-n2c1nc1cc(Br)ccc1c2=O
active: MDA-MB-435 melanoma -85.6%
inactive: T-47D breast 79.7% | BT-549 breast 124% | SW-620 colon 68% | MCF7 breast 59.3% | HCT-116 colon 81.8% | HCC-2998 colon 108% | KM12 colon 77.5%

COc1cc2c3c(n(CCCNCC4CC4)c(=O)c2cc1OC)-c1cc2c(cc1C3=O)OCO2
inactive: T-47D breast 50.6% | BT-549 breast 66.1% | MDA-MB-435 melanoma 65% | HCC-2998 colon 69.1% | KM12 colon 65.1%
active: SW-620 colon -20.1% | MCF7 breast -77.4% | HCT-116 colon -85.1%

Cc1cnc2nc(NN)[nH]n12
inactive: T-47D breast 98.4% | BT-549 breast 111% | MDA-MB-435 melanoma 99.7% | SW-620 colon 103% | MCF7 breast 92.6% | HCT-116 colon 98.9% | HCC-2998 colon 108% | KM12 colon 100%

Cc1cn(-c2cc(NC(=O)c3cncc(C#Cc4cnc5ccc(O[C@H]6CCOC6)nn45)c3)cc(C(F)(F)F)c2)cn1
inactive: T-47D breast 98.2% | BT-549 breast 181% | MDA-MB-435 melanoma 76.5% | SW-620 colon 58.9% | MCF7 breast 44.6% | HCT-116 colon 44.2% | HCC-2998 colon 84.7% | KM12 colon 21.9%

CCN(CC)c1ccc2cc(C(=O)NCCOCCOCCOCCn3cc(CCC(=O)Nc4ccc(C(=O)c5ccc(NC(=O)OC(C)(C)C)cc5)cc4)nn3)c(=O)oc2c1
active: T-47D breast -8.51%
inactive: BT-549 breast 26.4% | MDA-MB-435 melanoma 62.4% | SW-620 colon 82.1% | MCF7 breast 44.1% | HCT-116 colon 36.3% | HCC-2998 colon 96.8% | KM12 colon 36.6%

CS(=O)(=O)c1ccc2c(c1)c1c(n2C(=O)c2ccc(Cl)cc2)CCCC1
active: MDA-MB-435 melanoma -24.3%
inactive: T-47D breast 18.1% | BT-549 breast 33% | SW-620 colon 13.6% | MCF7 breast 17.8% | HCT-116 colon 27.6% | HCC-2998 colon 59.9% | KM12 colon 29.8%

O=C(CCCCCCN1CC(=O)N2[C@@H](c3cccc(Br)c3)c3[nH]c4ccccc4c3C[C@H]2C1=O)NO
inactive: T-47D breast 17.2% | BT-549 breast 57.9% | MDA-MB-435 melanoma 14% | SW-620 colon 15% | MCF7 breast 21.4% | HCC-2998 colon 41.6% | KM12 colon 28.4%
active: HCT-116 colon 8.35%

CN(C)CCn1c2ccc(N)cc2c2nc3ccccc3nc21
active: MCF7 breast 9.61%
inactive: T-47D breast 36.4% | BT-549 breast 85.5% | MDA-MB-435 melanoma 38.4% | SW-620 colon 17.1% | HCT-116 colon 11.3% | HCC-2998 colon 45.9% | KM12 colon 38.5%

Nc1nc(-c2cccc([N+](=O)[O-])c2)c(N=Nc2cccc(Cl)c2)s1
inactive: T-47D breast 13.6% | BT-549 breast 48.7% | MDA-MB-435 melanoma 53.3% | SW-620 colon 52.4% | MCF7 breast 19.1% | HCT-116 colon 33.2% | HCC-2998 colon 27.2%

NC(=O)C(=Cc1ccc(Cl)cc1)C(N)=O
inactive: T-47D breast 45.2% | BT-549 breast 58.1% | MDA-MB-435 melanoma 69.6% | SW-620 colon 52.2% | MCF7 breast 34.4% | HCT-116 colon 52.2% | HCC-2998 colon 85.7% | KM12 colon 85.2%

C=CCn1c(SCC(=O)c2ccc(OC)cc2)nnc1-c1ccc(OC)cc1
inactive: T-47D breast 105% | BT-549 breast 95.9% | MDA-MB-435 melanoma 97.8% | SW-620 colon 106% | MCF7 breast 96% | HCT-116 colon 96.1% | HCC-2998 colon 109% | KM12 colon 97.7%

COc1ccc(CN2C(=O)/C(=C/c3nc(CO)cs3)SC2=S)cc1
active: KM12 colon 9.43%
inactive: T-47D breast 53% | BT-549 breast 99.9% | MDA-MB-435 melanoma 89.7% | SW-620 colon 77.8% | MCF7 breast 12% | HCT-116 colon 75% | HCC-2998 colon 109%

Oc1ccccc1-c1nnc(SCc2ccc(O)c3ncccc23)o1
active: MCF7 breast 6.74%
inactive: T-47D breast 11.6% | BT-549 breast 32.3% | MDA-MB-435 melanoma 18.5% | SW-620 colon 28.2% | HCT-116 colon 10.5% | HCC-2998 colon 46% | KM12 colon 29.3%

COc1cc(/C=N/n2cnc3oc(-c4ccccc4)cc3c2=N)cc(CN2CCOCC2)c1O
inactive: T-47D breast 81.6% | BT-549 breast 109% | MDA-MB-435 melanoma 60.8% | SW-620 colon 86.1% | MCF7 breast 73.8% | HCT-116 colon 29.8% | HCC-2998 colon 101% | KM12 colon 41.1%

O=C(NCCCNc1cc(-c2cn(-c3ccccc3)nc2-c2cccc(O)c2)ccn1)Nc1cccc(C(F)(F)F)c1
active: HCC-2998 colon -34.7%
inactive: T-47D breast 39.2% | BT-549 breast 68.8% | MDA-MB-435 melanoma 31.7% | SW-620 colon 12.4% | MCF7 breast 23.7% | HCT-116 colon 23.1% | KM12 colon 10.7%

O=S(=O)(NC1CC2CCC1C2)c1ccc2c(c1)C(=NO)c1cc(S(=O)(=O)NC3CC4CCC3C4)ccc1-2 (centres undefined)
inactive: BT-549 breast 31.7% | MDA-MB-435 melanoma 27.1% | MCF7 breast 25.3% | HCT-116 colon 20.3% | HCC-2998 colon 38.9% | KM12 colon 45.9%
active: T-47D breast -0.508% | SW-620 colon -63.4%

O=C(Nc1cccc(Cl)c1)Nc1nc2ccc(-c3cccc4ccccc34)cc2s1
inactive: T-47D breast 11.2% | BT-549 breast 102% | MDA-MB-435 melanoma 54.3% | SW-620 colon 43.7% | MCF7 breast 58.3% | HCT-116 colon 27% | HCC-2998 colon 57.3% | KM12 colon 23%

O=C(Nc1cc(Cl)cc(Cl)c1)Nc1ccc2oc(=O)ccc2c1
active: T-47D breast 3.54% | MCF7 breast 5.48% | HCT-116 colon 1.36%
inactive: BT-549 breast 29% | MDA-MB-435 melanoma 13.9% | SW-620 colon 17.3% | HCC-2998 colon 27.3% | KM12 colon 11.5%

O=C1Nc2cc(OC(F)(F)F)ccc2Oc2ccc(-c3ccnc(N4CCNCC4)c3)cc21
active: T-47D breast -61.9% | BT-549 breast -4.26% | MDA-MB-435 melanoma -95.7% | SW-620 colon -91.8% | MCF7 breast -55.7% | HCT-116 colon -91.4% | HCC-2998 colon -76.8% | KM12 colon -10.6%

COc1ccc2c(c1)oc1c3[nH]c4ccccc4c3c3c(c21)C(=O)N(O)C3=O
inactive: T-47D breast 10.8% | BT-549 breast 40.9% | MDA-MB-435 melanoma 53.2% | SW-620 colon 34.3% | MCF7 breast 15.7% | HCT-116 colon 21.5% | HCC-2998 colon 84.7% | KM12 colon 48%

Cc1cc(-c2ccc3nc(N)sc3c2)nc2ccc3[nH]ncc3c12
active: MDA-MB-435 melanoma -44.2%
inactive: T-47D breast 58.5% | BT-549 breast 33% | SW-620 colon 15.7% | MCF7 breast 21% | HCT-116 colon 21.8% | HCC-2998 colon 66.3% | KM12 colon 34.6%

Cc1ccc(-c2cc(-c3cccc4ccccc34)n3c(n2)nc2ccccc23)cc1
inactive: T-47D breast 54.1% | BT-549 breast 69.1% | MDA-MB-435 melanoma 65% | SW-620 colon 45.2% | MCF7 breast 22.6% | HCT-116 colon 43.4% | HCC-2998 colon 92% | KM12 colon 78.9%

C[C@H]1[C@H](C)CC[C@]2(COC(=O)c3cccnc3)CC[C@]3(C)C(=CC[C@@H]4[C@@]5(C)CCCNC(C)(C)[C@@H]5CC[C@]43C)[C@H]12
inactive: T-47D breast 61% | BT-549 breast 76.5% | MDA-MB-435 melanoma 68.5% | SW-620 colon 39.1% | MCF7 breast 67.3% | HCT-116 colon 33.5% | HCC-2998 colon 49.6% | KM12 colon 68.9%

COC(=O)[C@@]1(C)CC[C@]2(C)CC[C@]3(C)C(=CC(=O)[C@@H]4[C@@]5(C)Cc6c(n(CC#CCN7CCN(C)CC7)c7ccccc67)C(C)(C)[C@@H]5CC[C@]43C)[C@@H]2C1
inactive: T-47D breast 84.8% | BT-549 breast 90.5% | MDA-MB-435 melanoma 40.3% | HCC-2998 colon 94.8% | KM12 colon 52.8%
active: SW-620 colon -63.4% | MCF7 breast -32.4% | HCT-116 colon -28.7%

CC1(COc2ccc3ncc(C#Cc4cncc(C(=O)Nc5cc(C(C)(C)C)on5)c4)n3n2)COC1
inactive: T-47D breast 32.5% | BT-549 breast 81.3% | MDA-MB-435 melanoma 50% | SW-620 colon 38.2% | MCF7 breast 40.5% | HCT-116 colon 17.9% | HCC-2998 colon 49.7% | KM12 colon 15%

NC(=O)c1c(NC(=O)c2cccc(C(F)(F)F)c2F)sc2c1CCC(=O)C2
active: SW-620 colon 2.94% | MCF7 breast 6.11% | HCT-116 colon 7.49% | KM12 colon 7.39%
inactive: T-47D breast 11.8% | BT-549 breast 11.4% | MDA-MB-435 melanoma 12.3% | HCC-2998 colon 44.1%

COc1cc(NC2=C(Cl)C(=O)c3nc(C)ccc3C2=O)cc(OC)c1
active: T-47D breast -56% | MDA-MB-435 melanoma -87.4% | SW-620 colon -90.2% | MCF7 breast -51.7% | HCT-116 colon -97.8%
inactive: BT-549 breast 24.1% | HCC-2998 colon 14.4% | KM12 colon 39.3%
